Screening data (PubChem)
IL1B secr inh = inflammasome signaling inhibition, IL-1 beta readout | THP-1 LPS/ATP IL-1B secretion, AlphaLISA, 16 h; stronger effect = lower value | activity change, % at 57.5 µM | hit rate 4.7% among 360,000 | AID 743279; in the data active means activity change below about -50%; inconclusive means mostly about -30% to -49%; further: on the % scale 0 is the no-effect control and ±100 the full control effect
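Secreted IL-1B measured by AlphaLISA bead assay after 16 h compound exposure of THP-1 cells; compounds (final up to 57.5 uM) added 1 h before LPS (250 ng/mL) and ATP (1.25 mM) stimulation; lower signal means less secretion.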
TDP1 inh = TDP1 (human) enzyme inhibition. Q9NUW8. recombinant TDP1, AlphaScreen DNA substrate cleavage. Potency, µM (series often up to 130 µM), for the others: top-dose activity change, negative = inhibition, actives largely listed as inhibitors. hit rate 0.28% among 350,000. AID 485290; further: potency means the concentration at half of the fitted maximal effect; on the % scale 0 is the no-effect control and ±100 the full control effect; nearly all actives have a fitted effect of over 40% in size
Target sequence (Q9NUW8 whole entry, looked up): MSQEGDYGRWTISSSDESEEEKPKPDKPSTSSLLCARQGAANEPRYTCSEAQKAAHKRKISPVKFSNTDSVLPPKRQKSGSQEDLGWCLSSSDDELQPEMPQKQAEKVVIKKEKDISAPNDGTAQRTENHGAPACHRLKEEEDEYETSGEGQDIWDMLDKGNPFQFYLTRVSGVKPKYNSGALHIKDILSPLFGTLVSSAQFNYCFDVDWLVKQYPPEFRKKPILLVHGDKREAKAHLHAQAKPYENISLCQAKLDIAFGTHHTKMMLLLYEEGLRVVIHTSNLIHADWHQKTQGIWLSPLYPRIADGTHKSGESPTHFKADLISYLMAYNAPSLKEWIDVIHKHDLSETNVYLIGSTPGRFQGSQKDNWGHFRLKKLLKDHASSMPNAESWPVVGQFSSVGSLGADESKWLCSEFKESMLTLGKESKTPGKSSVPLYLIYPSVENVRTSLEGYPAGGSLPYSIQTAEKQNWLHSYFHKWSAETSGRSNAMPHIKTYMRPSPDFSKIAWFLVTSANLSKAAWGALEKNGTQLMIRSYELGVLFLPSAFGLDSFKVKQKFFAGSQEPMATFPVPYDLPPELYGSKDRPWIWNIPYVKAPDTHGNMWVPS
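Signal: AlphaScreen proximity between streptavidin donor and anti-FITC acceptor beads on intact substrate. Reaction: Tdp1 1 nM, substrate 15 nM final, 5 min RT after 15 min compound preincubation.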
TGFb inhibitor = TGF-b pathway inhibition | AID 588855 | hit rate 1.2% among 410,000 | HepG2 CAGA-GFP TGF-b/SMAD3 reporter, GFP fluorescence, 18 h; TGF-beta stimulated, 500 pg/mL final | Potency, µM (series often up to 46.1 µM), for the others: at the top dose activity, negative = inhibition, most hits filed as inhibitors; further: potency means the concentration at half of the fitted maximal effect; on the % scale 0 is the no-effect control and ±100 the full control effect; nearly all actives have a fitted effect of over 65% in size
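Inhibition of TGF-beta-driven CAGA-GFP reporter expression in HEPG2 cells is measured by cellular GFP fluorescence after 18 h stimulation with 500 pg/mL recombinant TGF-beta in 1% FBS medium at 37 degrees C.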
DT40 TDP1 no CPT = qHTS for Inhibitors of human tyrosyl-DNA phosphodiesterase 1 (TDP1): qHTS in cells in absence of CPT; hit rate 15% among 420,000; Potency, µM (highest dose often 46.2 µM), for inactives: at the highest dose activity change, negative = growth inhibition, most hits filed as inhibitors; AID 686978, 2013; DT40 Tdp1-/- hTDP1 cells, no CPT, ATP luminescence, 48 h; further: potency means the concentration at half of the fitted maximal effect; on the % scale 0 is the no-effect control and ±100 the full control effect; nearly all actives have a fitted effect of over 55% in size
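Growth kinetics read by CellTiter-Glo luminescence after ≥48 hr at 37 °C. Cells: DT40 Tdp1-/- stably carrying human TDP1, 400 per well, compound exposure in the absence of CPT (DMSO vehicle).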
HepG2 tox = kills HepG2 cells in TGF-b inhibitor counter-screen; HepG2 CAGA-GFP viability, ATP luminescence, 18 h; Potency, µM (top dose mostly 46.1 µM), without a hit: at the top dose activity change, negative = cytotoxicity, actives largely listed as cytotoxic; hit rate 0.76% among 410,000; AID 588856; further: potency means the concentration at half of the fitted maximal effect
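HepG2 CAGA-GFP cells (1000/well, DMEM with 1% FBS) received compound, then TGF-beta at 500 pg/mL final, and were incubated 18 hours at 37 degrees C. Viability was read by CellTiter-Glo luminescence. Media-only wells were set as complete cell-killing and DMSO as no toxicity.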
TDP1 cell CPT = growth inhibition of DT40 Tdp1-/-;hTDP1 cells with camptothecin (screen for TDP1 inhibitors); chicken DT40 Tdp1-/-;hTDP1 cells + 20 nM CPT, ATP luminescence, 48 h; Potency, µM (top dose mostly 46.2 µM), for inactives: top-dose activity change, negative = growth inhibition, most hits filed as inhibitors; hit rate 12% among 420,000; further: potency means the concentration at half of the fitted maximal effect; on the % scale 0 is the no-effect control and ±100 the full control effect; nearly all actives have a fitted effect of over 55% in size
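Chicken DT40 Tdp1-/- cells stably complemented with human TDP1 were seeded at 400 cells/well in medium containing 20 nM camptothecin, exposed to pin-transferred compounds, and grown at 37 °C for at least 48 hr. Viability was read as ATP luminescence.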
The depositor's hits bear a star; ? = inconclusive; / = not tested or not shown; [ ] = another dose, or the depositor's remark. Hits are enriched below; roughly 19% of the tested compounds scored in any of these assays. Unless noted, the call rests on the fitted dose curve; in most records, active means well fitted curve in the direction sought with a large enough effect; inconclusive means small, poorly fitted or top-dose-only effect, or another doubt; inactive means no such curve, though single readings can be large; an effect the other way counts as inactive or inconclusive.

SMILES	IL1B secr inh	TDP1 inh	TGFb inhibitor	DT40 TDP1 no CPT	HepG2 tox	TDP1 cell CPT
CCOc1ccccc1C(=O)N1CC(=O)Nc2ccc(Cl)cc2C1c1ccccc1 (centres undefined)	/	6%	-2%	?	-22%	21µM*
COc1ccc2nc(NC(=O)c3cc(=O)c4cc(C)cc(C)c4o3)sc2c1	/	7%	18%	-11%	0%	5%
COCCn1c(C)cc(O)c(C(c2ccc(Cl)cc2)N2CCCCC2)c1=O (centres undefined)	/	3%	-16%	0%	-11%	4%
O=c1c2ccccc2nc(/C=C/c2ccc(Br)cc2)n1CCCO	?	/	-24%	21µM*	-26%	23µM*
C=CCOc1ccc(C[C@H](N)C(=O)NC[C@H]2O[C@@H](n3cnc4c(N)ncnc43)[C@H](O)[C@@H]2O)cc1	-14	0%[56.1 µM]	-13%	-22%	1%	-13%
CNc1nc(NCc2ccccc2)c2ccccc2n1	/	/	?	4.6µM*	-35%	13µM*
Cc1ccc(S(=O)(=O)N(C(=O)c2ccncc2)c2ccc(OC(=O)c3ccncc3)c3ccccc23)cc1	-79*	8%	0%	5.2µM*	-22%	2.6µM*
COc1ccc(N(CC(=O)NCCc2ccc(OC)c(OC)c2)S(=O)(=O)c2c(C)noc2C)cc1	93	2%	5%	0%	-4%	3%
O=[N+]([O-])c1ccc(Cl)c(CN2CCN(c3ncccn3)CC2)c1	-17	/	-13%	-19%	10%	-1%
COc1cccc(-c2nn(-c3ccccc3)cc2CN(C)Cc2ccon2)c1	-15	0%	-7%	11µM*	-8%	-30%
COc1ccc(NC(=O)COc2ccc(/C=C/c3cccc[n+]3C)cc2OC)cc1	-16	/	-1%	-10%	-1%	0%
CC1CCn2c(nc3cc(C(=O)NCc4ccc(F)cc4)ccc32)C1 (centres undefined)	/	5%	-7%	?	-2%	-24%
COc1cc(NS(=O)(=O)c2cn(C)cn2)cc(OC)c1OC	-5	5%	10%	27%	5%	-7%
Cc1cccc(N(Cc2cc3ccccc3[nH]c2=O)C(=O)c2cccs2)c1	?	/	-17%	23µM*	-23%	?
CCCCn1c(SCC(=O)c2ccc(O)c(O)c2)nc2ccsc2c1=O	1	6%	?	23µM*	-8%	15µM*
CC1CCN(S(=O)(=O)c2ccc3c(c2)N(CC(=O)NCCN(C)C)C(=O)CS3)CC1	/	-1%	5%	4%	5%	-16%
CCOC(=O)N1CCC(NC(=O)C2CCN(C(=O)c3cc4sccc4n3CC)CC2)CC1	6	/	4%	16µM*	17%	?
C=CCn1c(=N)n(CC(=O)c2ccc(Br)s2)c2ccccc21	-74*	-4%	?	18µM*	-65%	?
Oc1ccc(N=Cc2ccc(O)c(O)c2)cc1	-55*	0%	?	?	-46%	?
Cc1nc2c(OCc3cccc(Cl)c3)cccn2c1N(C)Cc1cccs1	-20	/	?	16µM*	11µM*	21µM*
Cc1ccc(S(=O)(=O)Nc2ccnc3ccccc23)cc1	-8	7%	0%	21µM*	-39%	?
Cc1cccc(-n2c(C)cc(/C=N/n3cnnc3)c2C)c1	-12	7%	9%	?	3%	23µM*
CCOc1ccccc1OCC(=O)Nc1cc(S(=O)(=O)N2CCCCC2)ccc1N1CCN(CC)CC1	-27	-6%	-1%	16µM*	-8%	23µM*
COc1ccc(NC(=O)COC(=O)C2CCC2)cc1Cl	-17	2%	-6%	15%	-18%	6%
CCOc1ccc(N(CC(=O)Nc2ccc(C)c(C)c2)S(=O)(=O)c2c(C)noc2C)cc1	-24	5%	?	10µM*	-20%	9.2µM*
SMILES	IL1B secr inh	TDP1 inh	TGFb inhibitor	DT40 TDP1 no CPT	HepG2 tox	TDP1 cell CPT
CS(=O)(=O)/C=C/c1nc(Nc2cc(F)cc(F)c2)c2ncn(CC(F)F)c2n1	/	1%	/	/	/	/
COc1ccc(/C=C(\C#N)C(=O)Nc2cc(C)c(Cl)cc2OC)cc1O	-20	/	6%	-26%	-5%	?
COc1ccc(N(CC(=O)Nc2cc(OC)cc(OC)c2)S(=O)(=O)c2c(C)noc2C)cc1	/	2%	?	5.8µM*	-19%	7.3µM*
Cc1c2cnccc2c(C)c2c1oc1ccccc12	-73*	/	?	23µM*	-44%	?
CN(C)c1ncc2nc(-c3ccc(F)cc3)c(=O)n(-c3ccccc3)c2n1	/	/	/	28%	/	-2%
O=C(CSc1nnc(COc2ccc(Cl)cc2)o1)N1CCCC1	0	-11%	0%	?	-1%	-29%
Cc1c(CNC2CCCCCC2)c(C(=O)O)c(C)n1Cc1c(F)cccc1Cl	/	3%	2%	?	4%	?
COc1ccc(S(=O)(=O)N2CCOCC2)cc1NC(=O)Cc1cccs1	0	0%[56.1 µM]	-2%	-2%	2%	14%
CCOC(=O)C1CCCCN1C(=O)c1cnn(-c2nccc(-c3cc(C)sc3C)n2)c1C1CC1 (centres undefined)	/	/	/	?	/	-9%[9.04 µM]
CCOc1ccc(-c2nc(CSCC(=O)NC3CC3)c(C)o2)cc1	10	2%	22%	?	-17%	?
O=C(C[n+]1ccccc1Br)c1ccc(-c2ccccc2)cc1	/	/	?	-28%	-26%	?
COc1ccc(CCc2cc(OC)c(OC)c(OC)c2)cc1	36	/	?	0.58µM*	-9%	0.82µM*
Cc1cc2c(cc1C)N[C@]1(C[C@H]3CCCC(=O)N4CC[C@@H](C1)[C@@H]34)C(=NCc1ccccc1)N2	/	/	-21%	11µM*	-15%	11µM*
